A selection: hits, their analogues and other compounds. The true share with any hit is near 2.1%.
Rpn11 inh: Rpn11 (PSMD14) deubiquitinase inhibitors, primary screen, biochemical, fluorescence polarization, uHTS; human 26S proteasome, Ub4-pepOG fluorescence polarization; 20S core pre-blocked with epoxomicin; 26S proteasome non-ATPase regulatory subunit 14 (Homo sapiens), O00487; 0.59% of 360,000 active; inhibition, % at 20 µM;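 active means inhibition at 20 µM, scaled to each plate's controls, above about 33%, limit read from the data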
Target sequence (O00487 whole entry, looked up): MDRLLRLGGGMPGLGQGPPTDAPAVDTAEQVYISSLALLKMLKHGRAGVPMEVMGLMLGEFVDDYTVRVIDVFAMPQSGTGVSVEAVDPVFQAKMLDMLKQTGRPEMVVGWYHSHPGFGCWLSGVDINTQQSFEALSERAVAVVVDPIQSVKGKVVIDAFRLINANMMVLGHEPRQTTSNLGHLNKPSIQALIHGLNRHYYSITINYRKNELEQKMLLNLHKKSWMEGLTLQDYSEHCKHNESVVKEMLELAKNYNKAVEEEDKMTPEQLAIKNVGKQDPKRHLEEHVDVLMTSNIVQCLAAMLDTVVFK
HNF4A DNA FP: change in binding of human HNF4A to DNA, primary screen, biochemical, fluorescence polarization, FITC-DNA. Hepatocyte nuclear factor 4-alpha (Homo sapiens), P41235. 1 h. activity change, % at 10 µM. 0.3% of 360,000 active. AID 1224865, 2016; in the data active means activity change above about 30%, passing the limit was not always enough
TPT1 inhibitor: Candida albicans TPT1 enzyme inhibitors, primary screen, biochemical, fluorescence polarization; AID 1962, 2009; inhibition, % at 5 µM; recombinant caTPT1, FP RNA substrate dephosphorylation; tRNA 2'-phosphotransferase TPT1 (Candida albicans SC5314); 0.81% of 300,000 active;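 active means inhibition above the mean of all tested compounds plus 3 SD, set per screening campaign, cut at about 24% in these data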;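 further: plate controls were DMSO alone for no effect and ferristatin control at 100 nM for full effect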
Myeloid diff MLP: induction of myeloid progenitor differentiation, primary screen, cell-based, flow cytometry, MLPCN library; ER-HoxA9 myeloid progenitors, lysozyme-GFP differentiation; calls only at 10 µM; 1% of 360,000 active; AID 624256, 2012;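 active means normalized GFP-positive differentiation at or above the plate's own cutoff, the solvent-only control mean plus 3 SD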;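 further: cells exposed to compound for four days before flow analysis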
* = called active by the depositor; i = inactive; ? = inconclusive; . = not tested or not shown; + = active, no number.

SMILES	Rpn11 inh	HNF4A DNA FP	TPT1 inhibitor	Myeloid diff MLP
N#Cc1c(Cl)cccc1-n1ccnc1	-6	-1	1	+
COc1ccc(S(=O)(=O)NCc2cccnc2)cc1Br	-2	129*	0	i
O=C1C(=C2CCCCC2)SC(=S)N1Cc1ccco1	7	4	3	i
N#CCSc1nc2c(sc(=S)n2Cc2ccco2)c(=O)n1-c1ccc(F)cc1	10	58*	1	i
Cc1cc(SCC(=O)OC/C(O)=C(\C#N)c2nc3ccccc3[nH]2)c(C)cc1Br	37	12	9	i
CCc1nc(SCC(=O)N2CCCCC2)c2c(=O)n(C)c(=O)n(C)c2n1	-2	1	0	i
C=CC[C@H](CC(=O)N[C@H](CO)Cc1ccccc1)C(=O)N[C@@H](COC(=O)[C@@H](CC=C)Cc1ccc(F)cc1)Cc1c[nH]c2ccccc12	0	-1	.	i
COc1ccc([C@H]2/C=C\CN(S(=O)(=O)/C=C/c3ccccc3)[C@@H](C)C(=O)N2Cc2ccc(F)cc2)cc1	-2	8	1	+
Cc1cccc(N2CCN(C(=O)Cn3nc(C)n4cccc4c3=O)CC2C)c1 (configuration not stated)	0	-2	-2	i
CCCN(C(=O)CSc1n[nH]c(-c2ccc(OC)cc2)n1)c1c(N)n(Cc2ccccc2)c(=O)[nH]c1=O	7	8	-3	+
CCOC(CCn1c(SCc2cccc([N+](=O)[O-])c2)nc2ccccc2c1=O)OCC	9	6	0	+
CCN1C(=O)C(=O)c2cc(C)ccc21	0	1	.	i
N#Cc1ccc(NC(=O)Nc2ccc(Cl)cc2)cc1	-5	-3	-1	i
COc1ccc(NC(=O)CSc2nnc(C3CCCCC3)o2)c(OC)c1	0	-4	0	+
CC(C1CC2CCC1C2)N1CC(O)=C(c2nc3ccccc3[nH]2)C1=N (configuration not stated)	25	10	6	+
Fc1ccc(-c2cc3nc(-c4ccccc4)cc(N4CCN(CCN5CCOCC5)CC4)n3n2)cc1	6	5	.	+
Cc1ccc(Cc2c(C)[nH]c(=S)[nH]c2=O)cc1	-1	2	0	i
COc1cc(/C=N/NS(=O)(=O)c2ccc(C(C)(C)C)cc2)cc([N+](=O)[O-])c1O	1	-2	3	i
CC(C)OC(=O)C(C(=O)C(F)(F)F)c1cc(NS(=O)(=O)c2ccc3ccccc3c2)c2ccccc2c1O (configuration not stated)	17	-3	-2	+
C[C@]12c3[nH]c4cc(-c5ccco5)ccc4c3CCN1C(=O)[C@@H](CC(=O)NCCN1CCOCC1)C[C@@H]2C(=O)N1CCOCC1	2	-3	.	+
CCOC(=O)/C(C#N)=C/N=c1ccc(C)cn1C	6	2	-1	i
CNC(=O)C[C@@H]1C(=O)N(C2CCCCC2)CC1(C)C	-3	-2	.	+
COc1ccc(Nc2nc(Cl)c(C=O)s2)cc1	.	88*	11	+
CC1CCCCN1CCCNC(=O)CCCN1C(=O)c2cccnc2Sc2ccccc21 (configuration not stated)	0	1	-4	i
Nc1nnc(SCC(=O)NN2C(=O)NC3(CCCCC3)C2=O)s1	-2	3	-1	i
SMILES	Rpn11 inh	HNF4A DNA FP	TPT1 inhibitor	Myeloid diff MLP
COc1ccc2[nH]c(C)c(CCN(Cc3cccs3)C(=S)Nc3ccc(F)cc3)c2c1	-60	-4	-14	+
O=S(=O)(c1ccccc1)N1CCN(c2cc(-c3ccccc3)nc3ncnn23)CC1	1	3	0	+
Cc1ccc2c(c1)NC(=O)C(CC(=O)NCCCN1CCN(c3cc(Cl)ccc3C)CC1)O2 (configuration not stated)	11	3	1	+
O=C(c1cccc(F)c1)N1CCCC(C(=O)N2CCN(c3ccccc3)CC2)C1 (configuration not stated)	-7	3	1	i
Oc1ccc(C[C@H]2CN([C@@H](Cc3cccc(O)c3)CN3CCC[C@@H]3CN3C(=S)NC[C@@H]3Cc3ccccc3)C(=S)N2CC2CCCCC2)cc1	2	-1	.	+
CCc1nn(C(C)C(=O)N2CCN(c3ccc(OC)cc3)CC2)c(=O)c2cc3occc3n12 (configuration not stated)	-10	0	0	?
O=C(Cc1ccc(-n2c(=O)[nH]c3ccsc3c2=O)cc1)N1CCN(c2ccc(Cl)cc2)CC1	-4	5	-2	+
